# Data reported in ChEMBL document CHEMBL1961873, “Compounds: GSK PKIS; Assays: Nanosyn kinase panel” (2012).
# Biological target: T1, Testis-specific serine/threonine-protein kinase 2 (Homo sapiens) (UniProt Q96PF2)
# T1 sequence (whole entry): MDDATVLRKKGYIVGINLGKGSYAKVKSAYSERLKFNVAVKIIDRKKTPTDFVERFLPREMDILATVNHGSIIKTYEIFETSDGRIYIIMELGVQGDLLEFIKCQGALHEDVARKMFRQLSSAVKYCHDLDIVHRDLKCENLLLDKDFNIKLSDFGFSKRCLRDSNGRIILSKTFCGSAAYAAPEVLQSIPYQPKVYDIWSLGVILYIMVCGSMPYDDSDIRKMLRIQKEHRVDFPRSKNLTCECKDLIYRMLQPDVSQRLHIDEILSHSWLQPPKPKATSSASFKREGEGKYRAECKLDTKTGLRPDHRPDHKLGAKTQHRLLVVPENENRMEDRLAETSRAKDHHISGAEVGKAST
# Settings: at 0.1 µM
row,SMILES,inhibition [%]
1,COc1ccc(-c2cc(-c3c[nH]nc3-c3ccccn3)ccn2)cc1,2.38
2,Nc1nc(-c2cccc(Cl)c2)c(-c2ccc3ncccc3n2)s1,3.52
3,Clc1ccc(-c2nn3ncccc3c2-c2ccnc(Nc3ccccc3)n2)cc1,2.19
4,CCN1CCC(CC(=O)Nc2n[nH]c3nnc(-c4cccc(F)c4F)cc23)CC1,3.15
5,CN1CCC(n2cnc(-c3ccc(F)cc3)c2-c2ccnc(N)n2)CC1,2.28
6,CNC(=O)c1cncc(/C=C/c2ccccc2Cl)c1,-0.03
7,CC(C)COC(=O)c1ccc2c(c1)/C(=C/Nc1ccc(S(N)(=O)=O)cc1)C(=O)N2,-0.78
8,CCN(CC)S(=O)(=O)c1ccc(OC)c(Nc2ncc(-c3ccccc3)o2)c1,-0.73
9,COc1ccc(-c2oc3ncnc(N)c3c2-c2ccc(NC(=O)Nc3cc(C(F)(F)F)ccc3F)cc2)cc1,3.63
10,COc1ccc(CNC(=O)c2ccc(-c3cc(-c4nnc(C)o4)ccc3C)cc2)cc1,2.67
11,CC(C)(CO)CNC(=O)c1ccc2c(c1)/C(=N/Nc1ccc(S(N)(=O)=O)cc1)C(=O)N2,0.45
12,Cc1cccc2c1NC(=O)/C2=N\Nc1ccc(S(N)(=O)=O)cc1,0.81
13,Cc1ccc2c(-c3ccnc(Nc4ccccc4)n3)c(-c3ccc(F)cc3)nn2n1,2.66
14,CNC(=O)c1cccc(C#Cc2cncnc2Nc2ccc(OCc3cccc(F)c3)c(Cl)c2)c1,1.7
15,c1cc(-c2cnn3nc(N4CCOCC4)ccc23)nc(NC2CC2)n1,0.16
16,FC(F)(F)c1cccc(-c2nn3ncccc3c2-c2ccnc(Nc3ccc4c(c3)OCCO4)n2)c1,-0.07
17,CC1=C(C(=O)Nc2cc(Cl)c3[nH]ncc3c2)C(c2ccc(C(F)(F)F)cc2)CC(=O)N1 (stereo not drawn),2.37
18,COc1cc(N2CCN(C(C)C)CC2)ccc1Nc1nc(Nc2ccc(F)cc2C(N)=O)c2cc[nH]c2n1,58.6
19,O=C(Nc1n[nH]c2cc(-c3ccc(F)cc3)ccc12)C1CC1,2.29

# Biological target: T1, Testis-specific serine/threonine-protein kinase 2 (Homo sapiens)
# Settings: at 1 µM
row,SMILES,inhibition [%]
1,COc1cc(/C=N/Nc2ncnc3[nH]ncc23)ccc1O,1.44
2,COc1cc(Nc2nccc(Nc3ccc4c(C)n[nH]c4c3)n2)cc(OC)c1OC,-0.95
3,COc1cc2c(cc1Nc1nc(Nc3ccsc3C(N)=O)c3cc[nH]c3n1)N(C(=O)CN(C)C)CCC2(C)C,94.6
4,CCn1c(-c2nonc2N)nc2c(C#CC(C)(C)O)nc(OC[C@H](N)c3ccccc3)cc21,2.24
5,COC(=O)Nc1nc2ccc(S(=O)(=O)c3ccc(NC(=O)Nc4cc(C(F)(F)F)ccc4F)cc3)cc2[nH]1,-0.82
6,N#Cc1c(NC(=O)c2ccc(F)cc2)sc2c1CCCC2,0.33
7,CCn1c(-c2nonc2N)nc2c(C#CC(C)(C)O)ncc(OC3CCNCC3)c21,2.99
8,CCn1c(-c2nonc2N)nc2cnc(Oc3cccc(NC(=O)c4ccc(N(C)C)cc4)c3)cc21,-0.76
9,Fc1cccc(COc2ccc(Nc3ncnc4sc(-c5ccco5)cc34)cc2Cl)c1,2.23
10,O=S(=O)(CCNCc1ccc(-c2ccc3ncnc(Nc4ccc(OCc5cccc(F)c5)c(Cl)c4)c3c2)o1)c1ccccc1,3.64
11,COc1cccc(-n2ncc3c(N/N=C/c4ccc(F)cc4)ncnc32)c1,2.25
12,NC(=O)c1sc(-n2cnc3ccc(C(F)(F)F)cc32)cc1OCc1ccccc1Br,2.38
13,NS(=O)(=O)c1ccc(N/N=C2\C(=O)Nc3ccc4ncccc4c32)cc1,4.1
14,c1ccc(-c2nc3n(c2-c2ccc4c(c2)OCO4)CCC3)nc1,0.57
15,CCNC(=O)O[C@H]1CN[C@H](C#Cc2cc3ncnc(Nc4ccc(OCc5cccc(F)c5)c(Cl)c4)c3s2)C1,-1.23
16,COc1ccc(-c2cc(-c3c[nH]nc3-c3ccccn3)ccn2)cc1,3.88
17,Nc1nc(-c2cccc(Cl)c2)c(-c2ccc3ncccc3n2)s1,6.73

row,SMILES,inhibition [%]
1,Clc1ccc(-c2nn3ncccc3c2-c2ccnc(Nc3ccccc3)n2)cc1,-0.46
2,CCN1CCC(CC(=O)Nc2n[nH]c3nnc(-c4cccc(F)c4F)cc23)CC1,1.74
3,CN1CCC(n2cnc(-c3ccc(F)cc3)c2-c2ccnc(N)n2)CC1,1.61
4,CNC(=O)c1cncc(/C=C/c2ccccc2Cl)c1,2.91
5,CC(C)COC(=O)c1ccc2c(c1)/C(=C/Nc1ccc(S(N)(=O)=O)cc1)C(=O)N2,0.83
6,CCN(CC)S(=O)(=O)c1ccc(OC)c(Nc2ncc(-c3ccccc3)o2)c1,-0.01
7,COc1ccc(-c2oc3ncnc(N)c3c2-c2ccc(NC(=O)Nc3cc(C(F)(F)F)ccc3F)cc2)cc1,3.45
8,COc1ccc(CNC(=O)c2ccc(-c3cc(-c4nnc(C)o4)ccc3C)cc2)cc1,6.58
9,CC(C)(CO)CNC(=O)c1ccc2c(c1)/C(=N/Nc1ccc(S(N)(=O)=O)cc1)C(=O)N2,-0.69
10,Cc1cccc2c1NC(=O)/C2=N\Nc1ccc(S(N)(=O)=O)cc1,-1.61
11,Cc1ccc2c(-c3ccnc(Nc4ccccc4)n3)c(-c3ccc(F)cc3)nn2n1,-2.67
12,CNC(=O)c1cccc(C#Cc2cncnc2Nc2ccc(OCc3cccc(F)c3)c(Cl)c2)c1,2.08
13,c1cc(-c2cnn3nc(N4CCOCC4)ccc23)nc(NC2CC2)n1,-3.76
14,FC(F)(F)c1cccc(-c2nn3ncccc3c2-c2ccnc(Nc3ccc4c(c3)OCCO4)n2)c1,-1.1
15,CC1=C(C(=O)Nc2cc(Cl)c3[nH]ncc3c2)C(c2ccc(C(F)(F)F)cc2)CC(=O)N1 (stereo not drawn),1.37
16,COc1cc(N2CCN(C(C)C)CC2)ccc1Nc1nc(Nc2ccc(F)cc2C(N)=O)c2cc[nH]c2n1,90.8
17,O=C(Nc1n[nH]c2cc(-c3ccc(F)cc3)ccc12)C1CC1,0.97
